About 79,000 compounds went through this panel and 15% of them were active in at least one assay; those are over-represented in the sample as a whole. Values without a mark were called inactive. Activity calls are given as the source filed them. Rule as the data show it: active = growth inhibition above about 70%; inactive = the rest.

For 1 compound, growth inhibition results are on record in PubChem BioAssay (NCI).

Assay [1] is described as follows: NCI Yeast Anticancer Drug Screen. Data for the mlh1 strain (AID 171).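 Also: 0% = growth of vehicle-treated control cultures of the same strain.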 As to conditions: S. cerevisiae mlh1 strain growth inhibition, stronger effect = higher value. In short, it runs like this: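 A yeast strain with a defined genetic lesion serves as the test organism. Cultures receive compound or vehicle, and growth is measured.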
The nature of assay [2]: NCI Yeast Anticancer Drug Screen. Data for the sgs1 strain (AID 173).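 Also: 0% = growth of vehicle-only control cultures.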 Conditions: S. cerevisiae sgs1 mutant, stronger effect = higher value. In short, it runs like this: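 A genetically defined yeast mutant is incubated with the test compound, and its growth is compared to that of the same strain given vehicle.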
Assay [3] in a line: NCI Yeast Anticancer Drug Screen. Data for the mlh1 rad18 strain (AID 175). As to conditions: S. cerevisiae mlh1 rad18 strain growth inhibition, stronger effect = higher value. In short, it runs like this: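 Steps: expose repair-defective yeast to compound; measure growth; express inhibition against vehicle-treated controls.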
A short description of assay [4]: NCI Yeast Anticancer Drug Screen. Data for the rad18 strain (AID 177). Conditions: S. cerevisiae rad18 mutant growth inhibition, stronger effect = higher value. In short, it runs like this:
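Measured value is growth inhibition of a yeast strain bearing a DNA repair alteration, referenced to vehicle-treated cells.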

As for `O=C(O)C1CC(c2ccccc2)=NN1c1ccccc1` (stereo not drawn), the growth inhibition in assay [1] (at 1.2 µM) was -31%; in assay [1] (at 3.7 µM), -14%; in assay [1] (at 11.0 µM) it was -9%; in assay [1] (at 33.0 µM), 8%; in assay [1] (at 100.0 µM), 96% (active); in assay [2] (at 1.2 µM) it was -29%. Further, the growth inhibition in assay [2] (at 3.7 µM) was -34%; in assay [2] (at 11.0 µM), -16%; in assay [2] (at 33.0 µM) it was 20%; in assay [2] (at 100.0 µM), 96% (active); in assay [3] (at 5.0 µM (retest, dose inferred, filed as 0.5)), 52%; in assay [3] (at 50.0 µM (retest, dose inferred, filed as 5.0)), 96% (active). In addition, the growth inhibition is 85.2% (active) in assay [3] (at 50.0 µM); -38% in assay [4] (at 1.2 µM); -37% in assay [4] (at 3.7 µM); -12% in assay [4] (at 11.0 µM); 26% in assay [4] (at 33.0 µM); 96% (active) in assay [4] (at 100.0 µM).
